# Results taken from PMC4336329 (PLoS ONE, 2015).
# Screen size: about 310,000 compounds; about 2,200 (0.71%) showed an effect of 50% or more. The effect is printed as a negative number. Only a selection was taken, and strong results are over-represented in it overall.
# Target: human ether-à-go-go-related gene (hERG) potassium channel (human, UniProt Q12809)
# Test: primary screen, population patch clamp on CHO cells stably expressing hERG; higher = less effect of the substance
# human ether-à-go-go-related gene (hERG) potassium channel, sequence (Q12809 whole entry, looked up): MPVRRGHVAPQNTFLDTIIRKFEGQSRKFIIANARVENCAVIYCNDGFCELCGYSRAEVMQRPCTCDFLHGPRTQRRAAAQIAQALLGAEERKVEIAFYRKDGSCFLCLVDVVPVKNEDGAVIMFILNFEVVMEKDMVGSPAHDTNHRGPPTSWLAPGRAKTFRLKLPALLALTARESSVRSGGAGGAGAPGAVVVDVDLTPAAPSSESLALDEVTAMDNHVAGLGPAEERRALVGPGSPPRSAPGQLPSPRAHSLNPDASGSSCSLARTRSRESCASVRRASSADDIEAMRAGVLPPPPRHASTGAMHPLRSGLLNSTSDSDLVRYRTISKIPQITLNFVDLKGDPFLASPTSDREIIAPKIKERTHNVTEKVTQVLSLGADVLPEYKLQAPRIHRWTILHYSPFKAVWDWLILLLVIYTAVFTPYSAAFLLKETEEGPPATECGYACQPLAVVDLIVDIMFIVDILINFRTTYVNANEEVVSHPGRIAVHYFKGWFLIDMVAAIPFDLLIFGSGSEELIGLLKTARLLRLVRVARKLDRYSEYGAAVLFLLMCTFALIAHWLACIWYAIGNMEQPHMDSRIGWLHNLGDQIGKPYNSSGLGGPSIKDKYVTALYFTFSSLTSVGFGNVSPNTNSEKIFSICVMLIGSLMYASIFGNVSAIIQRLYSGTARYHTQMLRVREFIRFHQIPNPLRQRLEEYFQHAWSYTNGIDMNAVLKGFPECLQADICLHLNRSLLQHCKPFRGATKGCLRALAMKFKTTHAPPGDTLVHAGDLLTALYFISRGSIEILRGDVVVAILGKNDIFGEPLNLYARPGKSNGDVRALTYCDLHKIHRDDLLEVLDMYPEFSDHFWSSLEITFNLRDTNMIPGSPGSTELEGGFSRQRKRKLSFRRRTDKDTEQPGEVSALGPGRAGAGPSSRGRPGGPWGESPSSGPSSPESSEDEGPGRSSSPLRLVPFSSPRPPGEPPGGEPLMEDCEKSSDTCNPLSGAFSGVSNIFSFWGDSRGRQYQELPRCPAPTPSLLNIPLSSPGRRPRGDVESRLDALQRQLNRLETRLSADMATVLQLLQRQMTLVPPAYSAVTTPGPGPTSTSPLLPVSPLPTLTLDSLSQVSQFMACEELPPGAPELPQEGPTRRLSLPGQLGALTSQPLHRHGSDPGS
row,Compound,"hERG current change (%, negative = inhibition) at 1uM"
1,COC(=O)c1cc(C(=O)OC)cc(N2C(=O)CC(NNC(=O)c3ccccc3Br)C2=O)c1 (stereo not drawn),4.08%
2,COc1cccc(C(=O)N(C)CC2CCN(CCc3cccc(C(F)(F)F)c3)CC2)c1,-70.3%
3,COCCn1c(SCc2ccccc2)nc2c1c(=O)[nH]c(=O)n2C,11.8%
4,O=[N+]([O-])c1ccc(N2CCN(c3cccc(Cl)c3)CC2)cn1,-59.8%
5,O=C(Nc1ccnn1C1CCN(Cc2ccc(OC(F)F)cc2)CC1)C1CCCC1,-81.5%
6,COc1cccc(CC2(CO)CCCN(Cc3c(C)cc(C)cc3-n3cccn3)C2)c1 (stereo not drawn),-93.1%
7,CN1CCN(c2ccc([N+](=O)[O-])cc2NC(=O)c2ccccc2Cl)CC1,-75.6%
8,CC(C)CSc1nc2ccccc2[nH]1,13%
9,COC(=O)C1=C(c2cc3ccccc3o2)C[C@@H]2CC[C@H]1N2C(=O)NC1CCCCC1,-7.33%
10,COC(=O)c1[nH]c2ccccc2c1NC(=O)C(C)N1CCOCC1 (stereo not drawn),9.91%
11,Cc1nc(C(=O)Nc2cc(Cl)ccc2Cl)nn1-c1cc(OC(C)C)c(Cl)cc1Cl,-0.146%
12,CCOC(=O)c1sc(NC(=O)CCN2CCCCCC2)c(C(=O)OCC)c1C,10.6%
13,Cc1c(CC(=O)N2C[C@H]3C[C@@H](C2)c2cccc(=O)n2C3)c(=O)oc2cc3occ(C(C)(C)C)c3cc12,-56.8%
14,O=C(Cc1coc2cc3c(cc12)CCC3)NCC1(N2CCCCC2)CCCCC1,-59.2%
15,CSC1=NP(=S)(SC)N2CCCC2=C1C#N (stereo not drawn),6.13%
16,COc1ccc(CN2CCNC(=O)C2CC(=O)N(C)Cc2nccs2)c(OC)c1 (stereo not drawn),13.1%
17,CN1CCN(Cc2c(O)ccc3occ(C(=O)c4ccccc4)c23)CC1,-14.3%
18,O=C(Nc1cnn(Cc2ccc(Cl)cc2)c1)C1CCCC1,-7.77%
19,Cc1ccc(N2CC(C(=O)Nc3ccccc3C(=O)NC3CCCCC3)CC2=O)cc1 (stereo not drawn),5.42%
20,Cc1nc2ccc(Br)cc2c2c1CC(CO)O2 (stereo not drawn),15.9%
21,O=C(Nc1ccnn1C1CCN(C2CCC2)CC1)c1ccccc1Cl,-28.4%
22,CCN1CCN(c2ccc(S(=O)(=O)N3CCCCC3)cc2NC(=O)c2ccc(C)o2)CC1,-62.4%
23,CCCn1cc(CN2CCC(Cc3cccc(F)c3)(C(=O)OCC)CC2)c(C)n1,-60.3%
24,COc1ccc(-n2ncc3c2CC(C)(C)CC3NC(=O)CCn2cncn2)cc1 (stereo not drawn),-5.06%

row,Compound,"hERG current change (%, negative = inhibition) at 1uM"
1,CCN(CC)C(=O)CSc1nc2c(sc(=S)n2Cc2ccco2)c(=O)n1-c1ccccc1,5.26%
2,COc1ccc(Cl)cc1NC(=O)C(C)N1CCN(C/C=C/c2ccccc2)CC1.O=C(O)C(=O)O (stereo not drawn),-14.3%
3,COc1ccc(N2CCc3c(C)nc4c(OC)cccc4c32)cc1,-28.3%
4,Cc1nc(C)c(C(=O)NCc2ccccc2Cl)o1,10.8%
5,CN(C)CCCNC(=O)/C(=C\c1ccc(-c2cccc([N+](=O)[O-])c2)o1)NC(=O)c1ccccc1,-77.9%
6,COC/C=C/C1=CC2=CC(=O)C(C)(OC(=O)c3cnc4ccccc4n3)C(=O)C2=CN1C1CC1 (stereo not drawn),9.57%
7,COc1ccc(C(=O)c2coc3ccc(O)c(CN(C)C)c23)cc1,-29.3%
8,O=C(NC(Cc1c[nH]c2ccccc12)C(=O)N1CCOCC1)c1cccs1 (stereo not drawn),11.2%
9,CCN1CCCC1CN(Cc1cc2ccc(C)cc2[nH]c1=O)C(=S)Nc1ccc(OC)cc1 (stereo not drawn),21.4%
10,CCC(C)N(C(=O)COC(=O)c1ccccc1SCC(=O)N1CCCC1)C1CCS(=O)(=O)C1 (stereo not drawn),11.9%
11,COc1ccc(NC(=O)N2CCC(CO)(CC3CCCCO3)CC2)c(OC)c1 (stereo not drawn),9.96%
12,NNc1nnc2c3cc(F)ccc3n(Cc3ccccc3)c2n1,2.58%
13,CCC(C)(C)n1nnnc1CN1CCC(c2nc3ccc(C)cc3[nH]2)CC1,-25.7%
14,CCN(CC)c1ccc2ccc(=O)oc2c1,7.92%
15,C/C(=N\Nc1nc2ccccc2[nH]1)c1ccc(C)o1,8.2%
16,CCn1c(/C(C#N)=N/O)nc2ccccc21,6.1%
17,S=C(NN=C1C2CC3CC(C2)CC1C3)Nc1ccccc1,11.9%
18,CCOc1ccc(N2CC(C(=O)N3CCc4ccccc43)CC2=O)cc1 (stereo not drawn),-8.82%
19,CCc1cc(=O)oc2cc(C)cc(OCC(=O)NCc3ccncc3)c12,-8.01%
20,CCCCn1nnc(NC(=O)Cc2ccc(Cl)cc2)n1,-4.74%
21,O=C(CN1C(=O)CCSc2ccccc21)Nc1ccc2c(c1)OCO2,-4.53%
22,CN1CCN(c2ccc(NC(=O)c3ccc([N+](=O)[O-])o3)cc2Cl)CC1,-13.7%
23,CC(C)n1c(=N)c(C(=O)NCCc2ccccc2)cc2c(=O)n3ccccc3nc21,-78.6%
24,CN(C(=O)CSc1nc2ccc(Br)cc2c(=O)n1Cc1ccco1)C1CCS(=O)(=O)C1 (stereo not drawn),-83.1%

row,Compound,"hERG current change (%, negative = inhibition) at 1uM"
1,COc1ccc(NC(=O)CSc2n[nH]c(-c3ccccn3)n2)cc1,13%
2,COCCCN=Cc1c(-c2ccccc2)[nH]n(-c2nc3ccccc3s2)c1=O,-55.9%
3,O=S(=O)(c1cccc(Br)c1)N1CCN(c2ccnc3cc(Cl)ccc23)CC1,10.2%
4,COc1ccc(OCC(=O)NCCCNC(=O)COc2ccc(OC)cc2)cc1,4.68%
5,CC1CCC(C(C)C)C(OC(=O)Cn2c(-c3ccc(Cl)cc3)[n+](C)c3ccccc32)C1.[Cl-] (stereo not drawn),-58%
6,O=C(COC(=O)c1nc(Cl)ccc1Cl)Nc1ncc(Cl)cc1Cl,14.4%
7,Cc1nc2ccccc2c(=O)n1NC(=O)/C=C/c1ccccc1,-0.535%
8,COCCNc1c2c(nc3ccccc13)CCC2.Cl,-41.5%
9,CCC(=O)Nc1ccc2oc(-c3ccccc3Br)nc2c1,9.07%
10,Cn1ncc2nnn(-c3ccccc3)c(=O)c21,-0.008%
11,Cc1ccc(CC(=O)N2CCN(c3ccc([N+](=O)[O-])cc3)CC2)cc1,-30.4%
12,COc1cc(CN2CCC(Oc3cc(C(=O)NC4CC4)ccc3OC)CC2)cc(OC)c1,-62%
13,CCCn1c(N)c(C(=O)CN(C)CC(=O)Nc2cccc(F)c2)c(=O)[nH]c1=O,-73.1%
14,OCCCNc1ncnc2sc3c(c12)CCN(Cc1ccccc1)C3,7.54%
15,NC(=O)c1ncn([C@@H]2O[C@H](CO)[C@@H](O)[C@H]2O)n1,25.8%
16,CC(=O)NNS(=O)(=O)c1ccc(-c2cc(C(F)(F)F)n(C)n2)s1,2.67%
17,COc1ccccc1S(=O)(=O)Cc1ccc(C(=O)NCCN2CCCCCC2)o1,9.15%
18,OCC1(CCCc2ccccc2)CCN(Cc2cc(F)ccc2F)CC1,-6.63%
19,CCCN(CCC)CCCNC(=S)Nc1ccc2nc(N3CCCC3)cc(C)c2c1,-14.5%
20,C/C(=N\O)c1ccc2c(c1)OCCO2,12.6%
21,Cc1ccc(S(=O)(=O)N2CCCC2C(=O)Nc2nc3c(s2)CCCC3)cc1 (stereo not drawn),13.2%
22,COc1ccc(CN(C(=O)CN2C(=O)c3ccccc3S2(=O)=O)C(C(=O)NCC2CCCO2)c2ccco2)cc1 (stereo not drawn),-2.31%
23,CCCc1c(C)[nH]c2nc3ccccc3n2c1=O,11.4%
24,CC(NCC(=O)NCCc1ccc(S(N)(=O)=O)cc1)c1ccc(F)cc1 (stereo not drawn),15.1%

row,Compound,"hERG current change (%, negative = inhibition) at 1uM"
1,Cc1cccc2sc(N(CCCN(C)C)C(=O)c3nc4ccccc4s3)nc12.Cl,3.73%
2,Cc1ccc2c(c1)CC1(CN2C)C(=O)NC(=O)N(C(C)C)C1=O (stereo not drawn),19.3%
3,Cc1nn(C)cc1CN1CCC(CO)(CCOc2ccccc2)CC1,8.14%
4,O=C1c2ccccc2C(=O)N1CCCc1nc(-c2ccccn2)no1,-4.38%
5,COc1ccccc1N1C(=O)[C@@H]2[C@H](C1=O)[C@H](C(=O)c1ccc(OC(C)=O)cc1)N1N=CC=C[C@@H]21,15.9%
6,O=C(CN(C(=O)C1COc2ccccc2O1)c1ccccc1)NCC1CCCO1 (stereo not drawn),-9.34%
7,CSc1cccc(NC(=S)NCCCN2CCN(c3ccc(F)cc3)CC2)c1,-3.39%
8,O=C(c1ccc(-c2ccc([N+](=O)[O-])cc2)o1)N1CCCCC1,-10.5%
9,CCOc1cc(-c2nc3cc(C)ccn3c2NCC2CCCO2)ccc1O (stereo not drawn),-47.3%
10,Cc1ccn2c(=O)nc(SCC(=O)NC3CCCCC3)nc2c1,2.62%
11,Cc1ccc(Cn2ccnc2C(=O)Nc2ccccc2)cc1,9.01%
12,CCN(C(=O)/C=C/c1ccc(OC)cc1)C1CCS(=O)(=O)C1 (stereo not drawn),-3.05%
13,CN(C)CCCN=Cc1c(O)n(Cc2ccccc2)c(=O)c2ccccc12,-25.5%
14,COc1ccc(CCNC(=O)C2CCCN(Cc3nc(-c4cccc(Cl)c4)oc3C)C2)cc1OC (stereo not drawn),-76.7%
15,Cc1cccn2c(=O)c3cc(C(=O)NCC4CCCO4)c(=N)n(Cc4ccc(F)cc4)c3nc12 (stereo not drawn),-80.4%
16,Cc1ccc(CN2CCN(CCCn3cccn3)CC2CCO)cc1 (stereo not drawn),-23.7%
17,COCCn1c(C)cc(C(=O)CSc2nncn2-c2ccccc2)c1C,8.85%
18,CC(=O)N1CCCc2cc(S(=O)(=O)NC(C(=O)NC(C)c3ccccc3)C(C)C)ccc21 (stereo not drawn),1.38%
19,N#Cc1nc(COc2ccc(Cl)cc2)oc1N1CCCC1,-2.53%
20,CCOC(=O)c1sc2nc[nH]c(=O)c2c1C,12.6%
21,COc1ccc(C(=O)C2CCCN(Cc3cccc4c3OCO4)C2)cc1OC (stereo not drawn),-29.3%
